Rows were chosen to be rich in hits. Some 0.93% of all compounds tested hit in one or more screens of this group.
Six1-Eya2 blk: inhibitors of human Six1/Eya2 interaction | activity change, % (test concentration not listed) | AlphaScreen GST-Six1/His-Eya2 binding, biochemical; stronger effect = lower value | actives 0.56% (n = 360,000)
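GST-Six1 + His-Eya2 (5X stock: 250/500 nM); Tris pH 8.0, 300 mM NaCl, 0.05% BSA, 0.02% Tween 20; GSH donor/Ni acceptor beads; 1 h 37 °C dark; AlphaScreen readout.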
MBNL1 CUG block: blocks human MBNL1 binding to CUG repeat RNA; actives 0.036% (n = 280,000); AID 2675; TR-FRET MBNL1-His/biotin-(CUG)12 binding, 665/545 ratio; Q9NR56; Potency, µM (series often up to 57.5 µM), for inactives: top-dose activity change, negative = inhibition, usual class: inhibitors; active = well fitted inhibition curve with a large enough effect in the signal ratio, with a control signal flat, not every such curve was filed as active; inconclusive = small, poorly fitted or top-dose-only effect, or effect the other way, or a change in a side signal; inactive = no such curve, though single readings can be large or run the other way; the % refers to the signal ratio; note: potency is the fitted concentration of half-maximal effect
Target sequence (Q9NR56 whole entry, looked up): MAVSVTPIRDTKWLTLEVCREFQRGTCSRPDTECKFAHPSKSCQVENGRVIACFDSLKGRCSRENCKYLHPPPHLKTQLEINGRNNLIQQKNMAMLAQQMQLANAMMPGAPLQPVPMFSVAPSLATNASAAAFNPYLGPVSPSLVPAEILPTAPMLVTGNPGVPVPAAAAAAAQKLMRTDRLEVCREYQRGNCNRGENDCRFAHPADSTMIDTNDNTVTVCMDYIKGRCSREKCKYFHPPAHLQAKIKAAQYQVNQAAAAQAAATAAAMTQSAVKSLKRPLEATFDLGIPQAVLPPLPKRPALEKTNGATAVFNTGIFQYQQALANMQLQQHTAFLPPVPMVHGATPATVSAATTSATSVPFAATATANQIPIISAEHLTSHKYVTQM
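Ratiometric TR-FRET (665 over 545 nm, excitation 340 nm) tracks disruption of MBNL1-His/biotin-(CUG)12 complex after 60 min at room temperature, with compounds at 92 nM to 58 uM final.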
CtBP-E1A blk: blocks the CtBP interaction with E1A; AlphaScreen GST-E1A/His-CtBP binding, 1536-well; stronger effect = lower value; activity change, % (test concentration not listed); actives 0.49% (n = 340,000)
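In 5 uL wells, 23 nL compound meets equimolar GST-E1A and His-CtBP (5X stock 125 nM each) for 2 h, 37 °C. Beads (5X, 50 ug/mL) then 1 h, 37 °C, dark.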
PKM2 activator: PKM2 (human) enzyme activation | P14618 | purified PKM2, Kinase-Glo ATP luminescence, activation; response scale: 0% is enzyme alone, no compound | Potency, µM (highest dose often 57.5 µM), inactives show top-dose activation, hits mostly activators | actives 0.34% (n = 260,000) | AID 1631; active = well fitted activation curve with a large enough effect; inconclusive = small, poorly fitted or top-dose-only effect; inactive = no such curve, though single readings can be large or run the other way; note: potency is the fitted concentration of half-maximal effect; nearly all actives have a fitted effect of over 55% in size
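Kinase-Glo luminescence reports ATP generated from ADP (0.1 mM) and PEP (0.5 mM) by purified hPK-M2 after 1 h at room temperature, pH 7.2 imidazole buffer; intermediate enzyme activity allows detecting inhibitors and activators.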
An asterisk follows results filed as active; ? = inconclusive; . = not tested or not shown; [ ] = remark or other dose. Cut-off read from the data, not from the text of the source, unless noted: active = activity change below about -65%; inconclusive = mostly about -30% to -63%; inactive = weaker than that. % is set by controls: 0 for no effect and ±100 for the full control effect.

SMILES | Six1-Eya2 blk | MBNL1 CUG block | CtBP-E1A blk | PKM2 activator
O=C(NCCCO)Nc1ccc2nc(-c3ccco3)c(-c3ccco3)nc2c1 | . | ? | . | 14%
Fc1cccc2sc(Nc3nnc(-c4ccccc4)o3)nc12 | -5 | 27% | -1 | -5%
C[C@H]1CN([C@@H](C)CO)S(=O)(=O)c2ccc(C#Cc3ccccn3)cc2O[C@@H]1CN(C)C(=O)C1CC1 | 2 | . | -4 | .
Cc1[nH]c(=O)[nH]c(=O)c1/C=N/NC(=O)[C@@H](N)CC(C)C | -87* | 2% | -23 | 3%
O=C1CCc2cc(S(=O)(=O)N3CCN(c4ccccc4F)CC3)ccc2N1 | -1 | 1% | 5 | 4%
O=S1(=O)N=C(N/N=C/c2ccccn2)c2ccccc21 | -88* | 74% | -81* | -1%
CCN(CC)c1ccc(NC(=S)NC(=O)c2ccco2)cc1 | -70* | 4% | 3 | -2%
O=C(CSCC(=O)Nc1ccccc1)N/N=C/c1c(O)ccc2ccccc12 | ? | 11% | -72* | 25%
Cc1cccc(CN2CCC(n3nccc3NC(=O)CCCc3ccccc3)CC2)c1 | -8 | . | 4 | .
O=C(CSc1nc(-c2ccccc2)nc2c1Cc1ccccc1O2)Nc1ccc(C(=O)O)cc1 | -81* | -3% | -5 | ?
C/C=C/c1cccc(-c2nc(C(=O)NC3CCCC3)cc3c2[C@@H](CCO)N(S(=O)C(C)(C)C)C3)c1 (some centres not stated) | -5 | . | -8 | .
CCNC(=O)C1(C)CCN(C(=O)c2ccc(C(F)(F)F)cc2)C1 (configuration not stated) | 4 | . | 5 | .
CCCNC(=O)c1cc2c(c(-c3cccc(-c4ccccc4F)c3)n1)[C@@H](CCO)N(C(=O)CC1CC1)C2 | -5 | . | 6 | .
Cc1occc1-c1nnc(SCCCC(=O)c2ccc(F)cc2)n1C | 6 | -15% | -3 | 25µM*
COc1cccc(NC(=O)c2nc(SC)ncc2Cl)c1 | -2 | 4% | 5 | -2%
CC(C)c1nc(SCC(=O)Nc2ccc([N+](=O)[O-])cc2Br)n[nH]1 | 0 | ? | -1 | ?
CN(C)c1ccc(/C=N/N(CCO)C2=NS(=O)(=O)c3ccccc32)cc1 | -67* | 3% | . | .
O=C(N/N=C/c1cc(O)ccc1Br)c1cccnc1 | -91* | 147% | -93* | -16%
CC1(C(=O)O)CCC(C(=O)NNC(=O)c2ccccc2Cl)C1(C)C (configuration not stated) | 0 | . | -65* | .
COc1ccc(NC(=O)COc2cccc3c2CCN(Cc2cccnc2)C3=O)c(OC)c1 | -75* | 0% | -82* | -1%
O=C(O)c1ccc(NS(=O)(=O)c2ccc3c(c2)C(=O)c2ccccc2C3=O)cc1 | -72* | ? | ? | -3%
OCCN1CCN(C(c2cccs2)c2ccc3cccnc3c2O)CC1 (configuration not stated) | . | 7% | . | 17%
CCOC(=O)c1c(-c2ccc(C)o2)csc1NC(=O)CN1CCCCC1 | -4 | 2% | 4 | 27%
C/C(=N/NC(=O)CNC(=O)/C=C/c1ccco1)c1ccc(Cl)cc1 | 0 | 3% | 10 | 25µM*
CC(O)(c1cccc(F)c1)c1nc(-c2ccc3ccccc3c2)cs1 (configuration not stated) | 4 | . | -1 | .
SMILES | Six1-Eya2 blk | MBNL1 CUG block | CtBP-E1A blk | PKM2 activator
C=CCNc1nc(-c2ccccn2)nnc1-c1ccccc1 | -92* | -2% | -92* | -2%
C/C(=N\Nc1ccc2nncn2n1)c1ccccn1 | -91* | 21% | -95* | -8%
C/C(=N\Nc1ccc2nncn2n1)c1ccco1 | -9 | . | -19 | -8%
COc1ccc(-c2ccc3[nH]c4c(c3c2)CCN2C(=O)[C@@H]([C@H](C)O)[C@@H](N(C)C(=O)Nc3ccc(F)cc3)C[C@@H]42)cc1 | ? | . | -30 | .
CCOC(=O)c1c(-c2ccco2)csc1NC(=O)CSc1nnc(N)s1 | -16 | 19% | 0 | 13µM*
CC(C)n1c(O)c(N=NC(=O)c2ccccc2NS(=O)(=O)c2cccs2)c2ccccc21 | -86* | 0% | . | -2%
COc1ccc(OC)c(N(CCN2C(=O)c3ccccc3C2=O)C(=O)CCl)c1 | 8 | . | 2 | .
CC#CCN1c2ccccc2[C@]23C[C@@H](C(=O)OC)N(S(=O)(=O)c4ccc(C)cc4)C2=NC(C(=O)OC)=C(C(=O)OC)[C@H]13 | . | . | . | -3%[11.5 µM]
O=C(O)c1cc(C(=O)O)cc(-c2ccc(/C=c3/sc4nc5ccccc5n4c3=O)o2)c1 | ? | 10% | -9 | 15%
CCN1CCN(C(c2ccc(C(F)(F)F)cc2)c2ccc3cccnc3c2O)CC1 (configuration not stated) | -86* | 11% | -1 | .
COc1ccccc1Nc1ccc2c(O)cc(S(=O)(=O)O)cc2c1 | -79* | . | -88* | .
CCOc1ccc(-n2nnc3c(=O)n(CC(=O)Nc4cc(C)on4)cnc32)cc1 | 5 | -10% | 2 | 16µM*
Cc1[nH]c2ccccc2c1C(c1ccccn1)N1CCCC1 (configuration not stated) | -1 | 0% | 5 | 2%
Cc1ccc(/C=C2\SC(=S)N(/N=C/c3cc([N+](=O)[O-])ccc3O)C2=O)o1 | -89* | ? | -93* | -2%
CCOC(=O)Nc1ccc2c(c1)C(=NNC(N)=S)c1ccccc1-2 | -79* | . | -65* | .
CCc1c(C)nc2c(C#N)c[nH]n2c1=O | ? | -6% | -77* | 6%
N#Cc1c(=O)c2nc(NCc3ccccc3)ncc2n2ccccc12 | -66* | ? | ? | 6%
Cc1cccc(C)c1NC(=O)C(c1ccc(C#N)cc1)n1c(=O)c(-c2ccccc2)nc2ccccc21 (configuration not stated) | -17 | . | ? | .
Cn1c(SCc2ccc(Br)cc2)nc2c(c1=O)SCC2 | ? | -9% | 6 | 13%
Cc1cccc(OCCSc2nc3c([nH]2)c(=N)ncn3Cc2ccccc2)c1 | -5 | -12% | -2 | 4%
CCOC(=O)C1CSC(Cc2ccc(OCc3ccc([N+](=O)[O-])cc3)cc2)N1 (configuration not stated) | . | . | . | 2%
CCc1sc(C(C2C(=O)CC(C)(C)CC2=O)C2C(=O)CC(C)(C)CC2=O)cc1[N+](=O)[O-] | -1 | 3% | 0 | 22µM*
O=C(O)c1ccccc1NS(=O)(=O)c1cccc(C(F)(F)F)c1 | 28 | -3% | 3 | 2%
O=c1c2cnn(-c3ccccc3)c2ncn1Cc1ccccc1F | 6 | 3% | 3 | 1%
O=C(NC1(O)C(=O)c2ccccc2C1=O)c1c(Cl)cccc1Cl | 9 | ? | -18 | 8%
CCc1c2c(nc3cccc(SC)c13)COC2 | . | . | . | 8%
COC(=O)N1C2=C(c3ccccc3[C@@H]1CC(=O)Nc1ccc3ccc4cccc5ccc1c3c45)[C@@H]1C(=O)N(c3ccccc3)C(=O)[C@@H]1[C@H](C)C2 | . | . | . | -8%[11.5 µM]
CCOC(=O)c1ccoc1CSCC(=O)N1CCN(S(=O)(=O)c2ccc(C)cc2)CC1 | 2 | 2% | 6 | 25µM*
COCCN=C1OC(=O)N2C(=O)C3=C4C(C[C@H]5C(=O)N(CC(=O)OC)C(=O)[C@H]5[C@H]4[C@@]12Cc1ccccc1)[C@H]1C(=O)N(CC(=O)OC)C(=O)[C@H]1[C@H]3C (some centres not stated) | . | . | . | 7%
